{"source": "the supplement of paper PMC8728848", "binders": {"B1": {"name": "Pbx1 (Cryptococcus neoformans) (protein)", "chain": "ATTKCLVSGDQDSINNALALGGEGTTVTLCPGSVHRLNSSIIFTAPSQTLTTLGNPKDRNRAMLVVDGEDLACAIRADCKQCSHAMIRSLVIDGNRPQLLRIPKGDALIEVGNAESQTVRDCKLYEPRGWSALHFREGDERQCRFGHIVDNEIGPCGEEWDDEYDSMDETKPLWGNPRADGISLACKDSIVERNVVYDATDGAIVLFGSAGSTVKNNHVYARTRVILGGINLVDYEPWDGDYTNVKVHHNHLYALGRYFKVGIVIGPASWSDDTESVVHSASVTDNEFSGGYWGYGIVVASAKNFEVLRNKVIWDGEQGVARFSGVPGSRCPKAPENGKPTAFLINRGSAKGIFQDDFVNGEVQHIICLNPDQDPPYKPWRFRDSPEAIAAKQAENPTANSAFDSRIAEALVSYQMSLLNSMDAMTQKVEHLTNPIVDDALPFVHEHERAEADKKARQEASRKEKESGNKDVDMLNVKVEELEKSGRRLKKALDGLKSDFEGLSGRLKKSADENKPIIETIFVTSQNLLLGATSQQN"}}, "test_in_all_cases": "glycan array binding signal (z-score within array); higher = stronger binding", "conditions_in_all_cases": "glycan notation: IUPAC condensed, linker removed", "key": {"[1]": {"molecular_target": "Fuc(a1-2)Gal(b1-3)[Fuc(a1-4)]GlcNAc(b1-2)Man(a1-3)[Fuc(a1-2)Gal(b1-3)[Fuc(a1-4)]GlcNAc(b1-2)Man(a1-3)]Man(b1-4)GlcNAc(b1-4)GlcNAc", "outline": "(§1)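 From the Consortium for Functional Glycomics database, 3228 arrays were curated, keeping only those whose protein sequence was available. Binding is given as a within-array Z-score averaged across arrays sharing a protein sequence and across linkers. Negative Z-scores can be read as non-binding.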"}, "[2]": {"molecular_target": "Fuc(a1-2)Gal(b1-4)GlcNAc(b1-2)Man", "outline": "as §1"}, "[3]": {"molecular_target": "Fuc(a1-2)[Gal(a1-3)]Gal(b1-4)GlcNAc(b1-2)Man", "outline": "as §1"}, "[4]": {"molecular_target": "Fuc(a1-2)[Gal(a1-4)]Gal(b1-4)GlcNAc", "outline": "as §1"}, "[5]": {"molecular_target": "Fuc(a1-2)[GalNAc(a1-3)]Gal(b1-4)GlcNAc(b1-6)GalNAc", "outline": "as §1"}, "[6]": {"molecular_target": "Fuc(a1-3)[Gal(b1-4)]GlcNAc(b1-6)GalNAc", "outline": "as §1"}, "[7]": {"molecular_target": "Gal(a1-3)Gal(b1-3)GlcNAc(b1-2)Man", "outline": "as §1"}, "[8]": {"molecular_target": "Gal(a1-4)Gal(b1-3)GlcNAc(b1-2)Man(a1-3)[Gal(a1-4)Gal(b1-3)GlcNAc(b1-2)Man(a1-6)]Man(b1-4)GlcNAc(b1-4)GlcNAc", "outline": "as §1"}, "[9]": {"molecular_target": "Gal(b1-3)GlcNAc(a1-3)Gal(b1-4)GlcNAc", "outline": "as §1"}, "[10]": {"molecular_target": "Gal(b1-3)GlcNAc(b1-2)Man(a1-3)[GlcNAc(b1-4)][Gal(b1-3)GlcNAc(b1-2)Man(a1-6)]Man(b1-4)GlcNAc(b1-4)GlcNAc", "outline": "as §1"}, "[11]": {"molecular_target": "Gal(b1-3)GlcNAc(b1-3)Gal(b1-4)Glc", "outline": "as §1"}, "[12]": {"molecular_target": "Gal(b1-3)GlcNAc(b1-3)Gal(b1-4)GlcNAc(b1-3)Gal(b1-4)GlcNAc(b1-2)[Gal(b1-3)GlcNAc(b1-3)Gal(b1-4)GlcNAc(b1-3)Gal(b1-4)GlcNAc(b1-6)]Man(a1-6)[Gal(b1-3)GlcNAc(b1-3)Gal(b1-4)GlcNAc(b1-3)Gal(b1-4)GlcNAc(b1-2)Man(a1-3)]Man(b1-4)GlcNAc(b1-4)[Fuc(a1-6)]GlcNAc", "outline": "as §1"}, "[13]": {"molecular_target": "Gal(b1-4)GlcNAc(b1-2)Man(a1-3)Man(b1-4)GlcNAc(b1-4)GlcNAc", "outline": "as §1"}, "[14]": {"molecular_target": "Gal(b1-4)GlcNAc(b1-2)[Gal(b1-4)GlcNAc(b1-4)]Man(a1-3)[Gal(b1-4)GlcNAc(b1-2)[Gal(b1-4)GlcNAc(b1-6)]Man(a1-6)]Man(b1-4)GlcNAc(b1-4)GlcNAc", "outline": "as §1"}, "[15]": {"molecular_target": "Gal(b1-4)GlcNAc(b1-3)Gal(b1-4)GlcNAc(b1-2)Man(a1-3)[Gal(b1-4)GlcNAc(b1-3)Gal(b1-4)GlcNAc(b1-2)Man(a1-6)]Man(b1-4)GlcNAc(b1-4)GlcNAc", "outline": "as §1"}, "[16]": {"molecular_target": "Gal(b1-4)GlcNAc(b1-3)Gal(b1-4)GlcNAc(b1-3)Gal(b1-4)GlcNAc(b1-2)Man(a1-3)[Gal(b1-4)GlcNAc(b1-3)Gal(b1-4)GlcNAc(b1-3)Gal(b1-4)GlcNAc(b1-2)Man(a1-6)]Man(b1-4)GlcNAc(b1-4)GlcNAc", "outline": "as §1"}, "[17]": {"molecular_target": "Gal(b1-4)GlcNAc(b1-3)Gal(b1-4)GlcNAc(b1-3)Gal(b1-4)GlcNAc(b1-3)Gal(b1-4)GlcNAc(b1-3)Gal(b1-4)GlcNAc(b1-2)Man(a1-3)[Gal(b1-4)GlcNAc(b1-3)Gal(b1-4)GlcNAc(b1-3)Gal(b1-4)GlcNAc(b1-3)Gal(b1-4)GlcNAc(b1-3)Gal(b1-4)GlcNAc(b1-2)Man(a1-6)]Man(b1-4)GlcNAc(b1-4)[Fuc(a1-6)]GlcNAc", "outline": "as §1"}, "[18]": {"molecular_target": "Gal(b1-4)GlcNAc(b1-3)Gal(b1-4)GlcNAc(b1-3)Gal(b1-4)GlcNAc(b1-3)Gal(b1-4)GlcNAc(b1-3)Gal(b1-4)GlcNAc(b1-2)[Gal(b1-4)GlcNAc(b1-3)Gal(b1-4)GlcNAc(b1-3)Gal(b1-4)GlcNAc(b1-3)Gal(b1-4)GlcNAc(b1-3)Gal(b1-4)GlcNAc(b1-6)]Man(a1-6)[Gal(b1-4)GlcNAc(b1-3)Gal(b1-4)GlcNAc(b1-3)Gal(b1-4)GlcNAc(b1-3)Gal(b1-4)GlcNAc(b1-3)Gal(b1-4)GlcNAc(b1-2)Man(a1-3)]Man(b1-4)GlcNAc(b1-4)[Fuc(a1-6)]GlcNAc", "outline": "as §1"}, "[19]": {"molecular_target": "Gal(b1-4)GlcNAc(b1-3)Gal(b1-4)GlcNAc(b1-3)Gal(b1-4)GlcNAc(b1-3)Gal(b1-4)GlcNAc(b1-3)Gal(b1-4)GlcNAc(b1-3)Gal(b1-4)GlcNAc(b1-2)Man(a1-3)[Gal(b1-4)GlcNAc(b1-3)Gal(b1-4)GlcNAc(b1-3)Gal(b1-4)GlcNAc(b1-3)Gal(b1-4)GlcNAc(b1-3)Gal(b1-4)GlcNAc(b1-3)Gal(b1-4)GlcNAc(b1-2)Man(a1-6)]Man(b1-4)GlcNAc(b1-4)GlcNAc", "outline": "as §1"}, "[20]": {"molecular_target": "Gal(b1-4)GlcNAc(b1-3)Gal(b1-4)GlcNAc(b1-6)[Gal(b1-3)]GalNAc", "outline": "as §1"}, "[21]": {"molecular_target": "Gal(b1-6)Gal", "outline": "as §1"}, "[22]": {"molecular_target": "Gal4S6S(b1-4)GlcNAc", "outline": "as §1"}, "[23]": {"molecular_target": "Gal6S(b1-3)GlcNAc", "outline": "as §1"}, "[24]": {"molecular_target": "GalNAc3S(b1-4)[Fuc(a1-3)]GlcNAc", "outline": "as §1"}, "[25]": {"molecular_target": "Glc(a1-4)Glc", "outline": "as §1"}, "[26]": {"molecular_target": "Glc(a1-4)Glc(a1-4)Glc(a1-4)Glc", "outline": "as §1"}, "[27]": {"molecular_target": "GlcA(b1-3)GlcNAc", "outline": "as §1"}, "[28]": {"molecular_target": "GlcNAc(a1-3)Gal(b1-4)GlcNAc", "outline": "as §1"}, "[29]": {"molecular_target": "GlcNAc(b1-2)[GlcNAc(b1-6)]Man(a1-6)[GlcNAc(b1-2)Man(a1-3)]Man(b1-4)GlcNAc(b1-4)[Fuc(a1-6)]GlcNAc", "outline": "as §1"}, "[30]": {"molecular_target": "GlcNAc(b1-2)[GlcNAc(b1-6)]Man(a1-6)[GlcNAc(b1-4)][GlcNAc(b1-2)Man(a1-3)]Man(b1-4)GlcNAc(b1-4)GlcNAc", "outline": "as §1"}}, "note": "The entries come from a sample that favours the strongest signals as a whole."}
{"binder": "B1", "values": [{"measurement": "glycan array binding signal (z-score)", "setting": "[1]", "result": 2.82}, {"measurement": "glycan array binding signal (z-score)", "setting": "[2]", "result": -0.654}, {"measurement": "glycan array binding signal (z-score)", "setting": "[3]", "result": -0.203}, {"measurement": "glycan array binding signal (z-score)", "setting": "[4]", "result": 0.002}, {"measurement": "glycan array binding signal (z-score)", "setting": "[5]", "result": 0.252}, {"measurement": "glycan array binding signal (z-score)", "setting": "[6]", "result": 2.34}, {"measurement": "glycan array binding signal (z-score)", "setting": "[7]", "result": 1.04}, {"measurement": "glycan array binding signal (z-score)", "setting": "[8]", "result": 2.14}, {"measurement": "glycan array binding signal (z-score)", "setting": "[9]", "result": -0.304}, {"measurement": "glycan array binding signal (z-score)", "setting": "[10]", "result": 0.415}, {"measurement": "glycan array binding signal (z-score)", "setting": "[11]", "result": -0.533}, {"measurement": "glycan array binding signal (z-score)", "setting": "[12]", "result": 15}, {"measurement": "glycan array binding signal (z-score)", "setting": "[13]", "result": -0.195}, {"measurement": "glycan array binding signal (z-score)", "setting": "[14]", "result": 0.072}, {"measurement": "glycan array binding signal (z-score)", "setting": "[15]", "result": 2.91}, {"measurement": "glycan array binding signal (z-score)", "setting": "[16]", "result": 2.41}, {"measurement": "glycan array binding signal (z-score)", "setting": "[17]", "result": 5.6}, {"measurement": "glycan array binding signal (z-score)", "setting": "[18]", "result": 4.38}, {"measurement": "glycan array binding signal (z-score)", "setting": "[19]", "result": 1.03}, {"measurement": "glycan array binding signal (z-score)", "setting": "[20]", "result": 2.33}, {"measurement": "glycan array binding signal (z-score)", "setting": "[21]", "result": -0.233}, {"measurement": "glycan array binding signal (z-score)", "setting": "[22]", "result": -0.366}, {"measurement": "glycan array binding signal (z-score)", "setting": "[23]", "result": 0.304}, {"measurement": "glycan array binding signal (z-score)", "setting": "[24]", "result": 0.766}, {"measurement": "glycan array binding signal (z-score)", "setting": "[25]", "result": 0.352}, {"measurement": "glycan array binding signal (z-score)", "setting": "[26]", "result": -0.56}, {"measurement": "glycan array binding signal (z-score)", "setting": "[27]", "result": 0.759}, {"measurement": "glycan array binding signal (z-score)", "setting": "[28]", "result": 0.052}, {"measurement": "glycan array binding signal (z-score)", "setting": "[29]", "result": -0.137}, {"measurement": "glycan array binding signal (z-score)", "setting": "[30]", "result": -0.848}]}
